Bioassay records as filed in PubChem BioAssay.
14-3-3 Bad PPI: disrupts binding of bovine 14-3-3 zeta to phospho-Bad peptide; TR-FRET 14-3-3zeta/Dy647-pBad peptide displacement, 1 h; inhibition, % at 21.7 µM; actives 0.71% (n = 220,000); AID 781;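 active means inhibition above about 70%, limit read from the data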;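 further: 0% = full 14-3-3 plus peptide FRET controls and 100% = background without 14-3-3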
MCL1-BIM inh: disrupts human MCL1 binding to BIM-BH3 peptide. AID 2057. actives 0.68% (n = 320,000). inhibition, % at 10.9 µM. GST-MCL1 / FITC-Bim-BH3 fluorescence polarization;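 active means inhibition above the mean inhibition of all tested compounds plus 3 SD, set per campaign, cut at about 40% in these data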;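 further: 0% = DMSO wells and 100% = unlabeled Bim-BH3 peptide control; higher means more loss of mP so more displacement of Bim peptide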
eIF4E 4G PPI: inhibitors of eIF4E and eIF4G interaction in translation initiation; P63073+Q04637; TR-FRET eIF4E-eIF4GI(517-606) binding, 2 h; inhibition, % at 21.7 µM; actives 0.37% (n = 220,000); AID 782;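 active means inhibition above about 30%, limit read from the data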;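 further: 0% = full FRET control wells and 100% = background wells lacking eIF4GI fragment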
Target sequence (P63073 whole entry, looked up, the tested form may be a part): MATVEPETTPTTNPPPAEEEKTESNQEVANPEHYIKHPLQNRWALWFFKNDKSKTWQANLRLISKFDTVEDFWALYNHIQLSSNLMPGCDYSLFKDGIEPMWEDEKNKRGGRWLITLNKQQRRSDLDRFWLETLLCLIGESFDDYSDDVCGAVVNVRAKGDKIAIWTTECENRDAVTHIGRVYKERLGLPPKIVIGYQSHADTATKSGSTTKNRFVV
Target sequence (Q04637 whole entry, looked up, the tested form may be a part): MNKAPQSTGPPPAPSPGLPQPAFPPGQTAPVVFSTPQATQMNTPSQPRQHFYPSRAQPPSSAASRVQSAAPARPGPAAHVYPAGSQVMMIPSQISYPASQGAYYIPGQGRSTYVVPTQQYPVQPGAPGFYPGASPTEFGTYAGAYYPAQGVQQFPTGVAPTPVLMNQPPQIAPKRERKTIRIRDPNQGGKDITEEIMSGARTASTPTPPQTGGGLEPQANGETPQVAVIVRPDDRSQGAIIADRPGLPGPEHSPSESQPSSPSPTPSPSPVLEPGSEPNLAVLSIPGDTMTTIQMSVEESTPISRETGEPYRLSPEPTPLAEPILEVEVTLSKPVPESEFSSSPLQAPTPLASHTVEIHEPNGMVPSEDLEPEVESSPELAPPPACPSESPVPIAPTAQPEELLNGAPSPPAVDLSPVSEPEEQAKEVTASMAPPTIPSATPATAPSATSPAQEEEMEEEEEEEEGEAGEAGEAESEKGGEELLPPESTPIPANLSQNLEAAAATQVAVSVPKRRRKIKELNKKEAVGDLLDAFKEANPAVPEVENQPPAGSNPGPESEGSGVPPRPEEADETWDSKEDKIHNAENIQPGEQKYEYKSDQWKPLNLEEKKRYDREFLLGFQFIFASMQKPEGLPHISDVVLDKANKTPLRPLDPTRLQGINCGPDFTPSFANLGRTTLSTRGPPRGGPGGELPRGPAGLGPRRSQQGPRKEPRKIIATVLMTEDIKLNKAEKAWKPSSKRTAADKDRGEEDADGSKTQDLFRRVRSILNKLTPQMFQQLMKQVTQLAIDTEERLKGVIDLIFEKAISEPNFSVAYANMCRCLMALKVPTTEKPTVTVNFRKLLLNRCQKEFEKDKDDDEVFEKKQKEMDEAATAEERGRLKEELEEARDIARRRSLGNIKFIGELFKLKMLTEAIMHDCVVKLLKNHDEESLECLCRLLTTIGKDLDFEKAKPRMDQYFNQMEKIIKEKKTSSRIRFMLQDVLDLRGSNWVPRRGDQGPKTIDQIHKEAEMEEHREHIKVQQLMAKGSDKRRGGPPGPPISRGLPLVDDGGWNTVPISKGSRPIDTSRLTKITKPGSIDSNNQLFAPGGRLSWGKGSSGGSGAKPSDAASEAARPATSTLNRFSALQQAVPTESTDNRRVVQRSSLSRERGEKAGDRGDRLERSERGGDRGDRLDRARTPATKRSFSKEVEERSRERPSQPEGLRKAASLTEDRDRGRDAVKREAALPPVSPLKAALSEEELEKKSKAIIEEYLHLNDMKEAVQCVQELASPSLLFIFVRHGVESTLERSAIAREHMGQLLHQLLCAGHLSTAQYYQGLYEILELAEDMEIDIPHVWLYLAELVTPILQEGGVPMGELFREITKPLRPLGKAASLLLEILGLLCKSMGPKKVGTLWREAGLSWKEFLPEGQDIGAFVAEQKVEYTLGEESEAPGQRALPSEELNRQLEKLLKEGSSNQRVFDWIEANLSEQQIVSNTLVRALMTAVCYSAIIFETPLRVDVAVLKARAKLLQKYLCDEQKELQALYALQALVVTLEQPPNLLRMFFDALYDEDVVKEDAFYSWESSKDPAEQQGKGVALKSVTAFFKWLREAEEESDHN
Mcl1 Noxa PPI: Mcl-1/Noxa interaction inhibition. inhibition, % at 21.7 µM. actives 1.5% (n = 220,000). TR-FRET Mcl-1/Noxa peptide binding, 2 h. Q07820;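 active means compounds that cut the protein-peptide binding signal by more than 50% relative to plate controls in a single-dose test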;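 further: His-tagged Mcl-1 with rhodamine Noxa BH3 peptide and terbium anti-His antibody; 0% = Mcl-1 plus Noxa peptide wells and 100% = peptide-only wells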
Bim-Mcl-1: disrupts Bim peptide binding to human Mcl-1; Q07820; Bead-based flow cytometry, Bim peptide-Mcl-1 binding; inhibition, % at 10 µM; actives 0.1% (n = 190,000); AID 1009; in the data active means inhibition above about 40%;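 further: 0% = no compound tracer wells and 100% = peptide blocker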
Mcl1-Bid inh: Mcl-1/Bid interaction inhibition. Q07820. TR-FRET Mcl-1/Bid-Dy647 peptide binding, 1536-well. inhibition, % at 21.7 µM. actives 0.97% (n = 220,000). AID 1021;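 active means compounds that cut the binding signal by more than half at the single screening dose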;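 further: His-tagged Mcl-1 with europium anti-His antibody binding Bid BH3 peptide; 0% = Mcl-1 plus peptide wells and 100% = peptide-only wells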
An asterisk follows results filed as active. A selection: hits, their analogues and other compounds. The true share with any hit is near 2.6%.

`CCCCCCCCCCCCCCCCn1cc[n+](C)c1` gave 14-3-3 Bad PPI 95*, MCL1-BIM inh 5, eIF4E 4G PPI 43*, Mcl1 Noxa PPI 30, Bim-Mcl-1 -2 and Mcl1-Bid inh 28.
`O=C(CNC(=O)c1ccc(Cl)c([N+](=O)[O-])c1)OCN1C(=O)c2ccccc2C1=O` gave MCL1-BIM inh -12.
Cc1cccc(OCC(=O)Nc2ccc3c(c2)nc(CCN2CCN(c4ccccn4)CC2)n3C)c1 was read as MCL1-BIM inh -1.
`CN1C(=O)c2cccc3c(Cl)ccc(c23)C1=O` gave 14-3-3 Bad PPI -5, MCL1-BIM inh 10, eIF4E 4G PPI -2, Mcl1 Noxa PPI 18, Bim-Mcl-1 -2 and Mcl1-Bid inh 30.
For CCOCCCNC(=S)N1CCN(Cc2ccc3c(c2)OCO3)CC1 the results were 14-3-3 Bad PPI 95*, MCL1-BIM inh -3, eIF4E 4G PPI 0, Mcl1 Noxa PPI 28, Bim-Mcl-1 0 and Mcl1-Bid inh -24.
Screening COc1ccccc1C(=O)NNC(=O)C1CCCO1 (configuration not stated) returned MCL1-BIM inh -1.
`Cc1cc2ccccn2c1C(=O)c1ccc([N+](=O)[O-])o1` gave 14-3-3 Bad PPI 4, MCL1-BIM inh 3, eIF4E 4G PPI 1, Mcl1 Noxa PPI 17, Bim-Mcl-1 0 and Mcl1-Bid inh -26.
Cc1ccc(-c2nc3c(c(=O)[nH]c(=O)n3Cc3ccccc3)n2C)s1 was read as 14-3-3 Bad PPI 53, MCL1-BIM inh -4, eIF4E 4G PPI 11, Mcl1 Noxa PPI 15 and Mcl1-Bid inh 65*.
For NC(=O)c1nn(CC(=O)Nc2ccc3c(c2)OCO3)cc1[N+](=O)[O-] the results were 14-3-3 Bad PPI 1, MCL1-BIM inh -18, eIF4E 4G PPI -2, Mcl1 Noxa PPI 74*, Bim-Mcl-1 -2 and Mcl1-Bid inh -8.
For CCOCCCNC(=O)c1c[nH]c2ccc(S(=O)(=O)Nc3cccc(OC)c3)cc2c1=O the results were 14-3-3 Bad PPI 49, MCL1-BIM inh -12, eIF4E 4G PPI 6, Mcl1 Noxa PPI 39, Bim-Mcl-1 0 and Mcl1-Bid inh 56*.
COc1ccc2nc3cccc(OC)c3nc2c1 was read as 14-3-3 Bad PPI -5, MCL1-BIM inh 33, eIF4E 4G PPI 4, Mcl1 Noxa PPI 22, Bim-Mcl-1 2 and Mcl1-Bid inh -35.
`CC(C)(C)c1cc(CN2CCCC(O)C2)c(O)c(C(C)(C)C)c1` (configuration not stated) gave 14-3-3 Bad PPI 73*, MCL1-BIM inh 10, eIF4E 4G PPI 8, Mcl1 Noxa PPI 15, Bim-Mcl-1 0 and Mcl1-Bid inh -11.
`Cc1cc(C)c2c(=O)[nH]c(SCC(=O)c3ccc(F)c(C)c3)nc2n1` gave 14-3-3 Bad PPI 46, MCL1-BIM inh -4, eIF4E 4G PPI 15, Mcl1 Noxa PPI -225, Bim-Mcl-1 -6 and Mcl1-Bid inh 59*.
O=C1SC(SCc2ccccc2Cl)=N/C1=C\c1ccc(C(=O)O)cc1 was read as 14-3-3 Bad PPI 18, MCL1-BIM inh 14, eIF4E 4G PPI 9, Mcl1 Noxa PPI 80*, Bim-Mcl-1 -2 and Mcl1-Bid inh -34.
Cc1cccc(N2CC(O)(c3cccs3)[N+]3=C2CCCCC3)c1 (configuration not stated) was read as 14-3-3 Bad PPI 83*, MCL1-BIM inh 7, eIF4E 4G PPI -1, Mcl1 Noxa PPI 6, Bim-Mcl-1 4 and Mcl1-Bid inh -37.
CCOC(=O)N1CCN(C(=O)CCN2C(=O)/C(=C\c3cccc(OC)c3)SC2=S)CC1 was read as MCL1-BIM inh 3.
`CC(C)(C)c1ccc(S(=O)(=O)N2CCN(C(=O)C3CCC3)CC2)cc1` gave MCL1-BIM inh 2.
For O=C(O)c1ccc(Cl)c(S(=O)(=O)Nc2ccccc2C(=O)Nc2ccc(Cl)cc2)c1 the results were MCL1-BIM inh 5.
S=C(NCCc1ccccc1)Nc1ccc(Br)cc1 was read as 14-3-3 Bad PPI -4, MCL1-BIM inh 4, eIF4E 4G PPI 4, Mcl1 Noxa PPI 13, Bim-Mcl-1 -6 and Mcl1-Bid inh -17.
For CCCS(=O)(=O)N1CCN(S(=O)(=O)c2ccccc2)CC1 the results were 14-3-3 Bad PPI 5, MCL1-BIM inh -7, eIF4E 4G PPI 64*, Mcl1 Noxa PPI -3, Bim-Mcl-1 0 and Mcl1-Bid inh 0.
For CCN(C(=O)CN1CCN(C)CC1)c1cccc2ccccc12 the results were 14-3-3 Bad PPI 55, MCL1-BIM inh -5, eIF4E 4G PPI 2, Mcl1 Noxa PPI 23, Bim-Mcl-1 9 and Mcl1-Bid inh 56*.
Cc1ccc(S(=O)(=O)c2nc(-c3ccccc3Cl)oc2N(C)C)cc1 was read as MCL1-BIM inh 11.
Screening CC(OCC(O)CN(C)CCOc1ccccc1)c1ccc(Cl)cc1 (configuration not stated) returned 14-3-3 Bad PPI 74*, MCL1-BIM inh 0, eIF4E 4G PPI 3, Mcl1 Noxa PPI 41, Bim-Mcl-1 -2 and Mcl1-Bid inh 30.
Screening CCCOc1ncnc2c1[nH]c1ccc(OC)cc12 returned 14-3-3 Bad PPI 3, MCL1-BIM inh 0, eIF4E 4G PPI 3, Mcl1 Noxa PPI 12 and Mcl1-Bid inh -2.
CCCOCC(O)CC(Cc1ccccc1)C(=O)NN (configuration not stated) was read as 14-3-3 Bad PPI 1, MCL1-BIM inh 2, eIF4E 4G PPI -3, Mcl1 Noxa PPI -7 and Mcl1-Bid inh -32.
Screening CCOC(=O)N1CCN(C2CCCN(C(=O)c3cccc(Cl)c3)C2)CC1 (configuration not stated) returned MCL1-BIM inh 0.
`O=C(N/N=C/c1ccc(O)c(O)c1)c1ccc(CSc2cccc3cccnc23)cc1` gave 14-3-3 Bad PPI 6, MCL1-BIM inh 15, eIF4E 4G PPI -1, Mcl1 Noxa PPI 76*, Bim-Mcl-1 -9 and Mcl1-Bid inh -6.
`COC(=O)[C@@]12CCCN1[C@H](c1ccc(-c3cccc(Cl)c3)cc1)[C@H]1C(=O)N(C)C(=O)[C@H]12` gave MCL1-BIM inh -5.
`COc1ccccc1/C=C/C(=O)OCC(=O)N1CCc2ccccc21` gave MCL1-BIM inh 9.
Screening CCN(CC)c1ccc(NC(=O)c2ccccc2OCC(=O)OC)cc1 returned 14-3-3 Bad PPI 23, MCL1-BIM inh 5, eIF4E 4G PPI 23, Mcl1 Noxa PPI 81*, Bim-Mcl-1 -3 and Mcl1-Bid inh -18.
`CN1CCN(S(=O)(=O)c2ccc(NC(=S)NC(=O)c3ccccc3)cc2)CC1` gave 14-3-3 Bad PPI -3, MCL1-BIM inh -9, eIF4E 4G PPI -2, Mcl1 Noxa PPI 13, Bim-Mcl-1 -2 and Mcl1-Bid inh -28.
